Bioassay records (PubChem)
Rows were chosen to be rich in hits. Some 7.1% of all compounds tested hit in one or more screens of this group.
MCF10A rereplic – A quantitative high throughput screen for small molecules that induce DNA re-replication in MCF 10a normal breast cells | MCF 10A DNA re-replication, Hoechst nuclear intensity, 48 h | Potency, µM (doses to about 46.1 µM), without a hit: top-dose activity, positive = re-replication, most hits filed as activators | 350,000 tested, 2.9% active | AID 624296, 2012; further: % of control where 0% means no effect; nearly all actives have a fitted effect of over 50% in size
p53 reactivator – qHTS assay for re-activators of p53 using a Luc reporter. H1299 p53-A138V BP100-luciferase reporter, luminescence, 24 h. 320,000 tested, 0.063% active. Potency, µM (titrated, usually from 92.2 µM), for inactives: at the top dose activity change, positive = activation, actives largely listed as activators; further: % of control where 0% means no effect; nearly all actives have a fitted effect of over 45% in size
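p53-null H1299 cells stably carrying temperature-sensitive p53-A138V and a BP100-luciferase reporter were pinned with compounds (4-point, 1:5 series) and held 24 hrs at 37 deg C. Luminescence was read 10 min after detection reagent.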
ELG1 genotox – qHTS screen for small molecules that induce genotoxicity in human embryonic kidney (HEK293T) cells expressing luciferase-tagged ELG1; HEK293T ELG1-luciferase reporter, luminescence, 16 h; Potency, µM (doses to about 46 µM), for the others: at the highest dose activity change, positive = activation, hits mostly activators; 330,000 tested, 1.3% active; AID 504466, 2011; further: % of control where 0% means no effect; nearly all actives have a fitted effect of over 60% in size
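Screening used a luciferase reporter fused to human ELG1 in HEK293T cells. Luminescence was read on a CCD plate imager after 16 hr exposure and 30 min ONE-Glo incubation.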
SW480 rereplic – A quantitative high throughput screen for small molecules that induce DNA re-replication in SW480 colon adenocarcinoma cells; SW480 DNA re-replication, Hoechst DNA content imaging, 48 h; Potency, µM (highest dose often 46.1 µM), for inactives: at the highest dose re-replication activation, actives largely listed as activators; 340,000 tested, 1.8% active; AID 624297, 2012; further: % of control where 0% means no effect; nearly all actives have a fitted effect of over 55% in size
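250 cells/well; 23 nL cpd via pin tool; 48 hr, 37 C, 5% CO2; Hoechst 40 min; imager read of total nuclear intensity, ex 405/em 500-530 nm.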
ELG1 DNA repair – qHTS screen for small molecules that inhibit ELG1-dependent DNA repair in human embryonic kidney (HEK293T) cells expressing luciferase-tagged ELG1 | HEK293T ELG1-luciferase reporter, luminescence, 16 h; DNA damage induced by 5-fluorouridine | Potency, µM (titrated, usually from 46.1 µM), without a hit: top-dose activity change, negative = inhibition, most hits filed as inhibitors | 330,000 tested, 2.3% active | AID 504467, 2011; further: on the % scale 0 is the no-effect control and ±100 the full control effect; nearly all actives have a fitted effect of over 55% in size
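Luminescence from the luciferase reporter, measured 30 min after ONE-Glo reagent at room temperature, was the read-out. Beforehand, 2,000 cells per well were exposed for 16 hr at 37 °C to 5-fluorouridine together with compound or vehicle.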
AT treatment – qHTS Assay for Identifying a Potential Treatment of Ataxia-Telangiectasia; F2112 A-T fibroblasts, KAP-1 phosphorylation AlphaLISA; neocarzinostatin DNA damage 30 min before lysis; Potency, µM (top dose mostly 57.5 µM), for inactives: top-dose activation, most hits filed as activators; 320,000 tested, 0.19% active; further: % of control where 0% means no effect; nearly all actives have a fitted effect of over 45% in size
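ATM-like activity read as KAP-1 phosphorylation via AlphaLISA donor/acceptor antibody pairs after lysis and 6 hr at 25C. Cells were ATM-null patient fibroblasts (F2112, hTERT), dosed 60 min, then exposed to the DSB inducer NCS for 30 min.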
The depositor's hits bear a star; u = inconclusive; x = no result shown; [ ] = remark or other dose. The call rests on the fitted dose curve; in most records, active means well fitted curve in the direction sought with a large enough effect; inconclusive means small, poorly fitted or top-dose-only effect, or another doubt; inactive means no such curve, though single readings can be large; an effect the other way counts as inactive or inconclusive. Potency means the concentration at half of the fitted maximal effect.

SMILES	MCF10A rereplic	p53 reactivator	ELG1 genotox	SW480 rereplic	ELG1 DNA repair	AT treatment
CC(C)(C)c1ccc(OCCC(=O)Nc2cccc(S(=O)(=O)N3CCOCC3)c2)cc1	5%	x	-2%	-3%	1%	17%
COc1ccccc1C(CNC(=O)C1CC(=O)N(Cc2ccccc2)C1)N1CCCC1 (configuration not stated)	-4%	1%	-2%	-9%	0%	2%
Cc1ccc2[nH]c(-c3cccc(F)c3)cc(=O)c2c1	1.2µM*	u	15µM*	0.82µM*	u	8%
O=C1COc2ccc(NC(=O)c3ccccc3C(=O)O)cc2N1	6%	-3%	-2%	9%	-5%	-20%
O=C1/C(=C/c2ccc(O)c([N+](=O)[O-])c2)SC(=S)N1Cc1ccccc1	u	5%	-14%	-6%	18µM*	0%
CCOC(=O)N1CCC(NC(=O)CSCc2nc(-c3cccc(OC)c3)oc2C)CC1	14%	-10%	-9%	0%	12µM*	-8%
C=CCN1c2ccccc2[C@]23C[C@@H](C(=O)OC)N(C(C)=O)C2=NC(C(=O)OC)=C(C(=O)OC)[C@H]13	18%	-3%	5%	1%	27%	13µM*
CC(C)c1ccc2c(c1)C1(NN=C(c3ccccc3)S1)C(=O)N2 (configuration not stated)	1.3µM*	u	19%	8.2µM*	u	-7%
CC(C)CN=C(NS(=O)(=O)c1ccccc1)C(Cl)(Cl)Cl	2.9µM*	-33%	-21%	6.5µM*	u	16%
Cn1c(C(=O)N[C@@H](C(=O)O)c2ccccc2)cc2cc(F)ccc21	5%	11%	-5%	3%	-7%	7%
O=C(Cc1ccc(Br)cc1)Nc1ccc(S(=O)(=O)Nc2ncccn2)cc1	-10%	-15%	0%	-2%	-5%	7%
O=C(Nc1ccc2[nH]c(=S)sc2c1)Nc1ccccc1F	9%	u	0.58µM*	-4%	u	-5%
COc1ccccc1S(=O)(=O)Cc1ccc(C(=O)N2CCN(c3ccccc3)CC2)o1	11%	-20%	-7%	11%	21µM*	0%
CC(C)C/C=C1\CCc2c([nH]c3ccccc23)C1=O	1%	11%	u	5%	u	0%
CCOC(=O)c1ccc(NC(=S)Nc2ccccn2)cc1	0%	u	15µM*	u	u	9%
CCOc1ccc2c(c1)C(c1ccccc1)=NNC(c1ccccc1)=N2	u	u	-3%	-3%	13µM*	2%
COc1ccc(CCN(C)C(=O)COc2ccc(C(=O)c3ccccc3)cc2)cc1OC	1%	-5%	-12%	2%	u	1%
COC(=O)[C@@]1(Cc2ccc(F)cc2)[C@H]2c3cc(C(=O)N(C)C)n(Cc4ccc(OC)c(OC)c4)c3C[C@H]2CN1C(=O)c1ccccc1	-6%	-1%	-3%	u	-7%	-5%
CCN(C(=O)COC(=O)c1n[nH]c2ccccc12)c1ccccc1	u	2%	-1%	9%	3%	-8%
C/C(CC(C)(C)c1ccccc1)=N\NS(=O)(=O)c1ccccc1	-2%[9.22 µM]	-7%	1%	-62%	-1%	-1%
Cc1cc([N+](=O)[O-])ccc1NC(=S)NC1CCCC1	-13%	10%	10%	2%	4%	0%
COc1ccc(NC(=O)CN2CCN(Cc3ccc4c(c3)OCO4)CC2)cc1OC	14%	-6%	2%	0%	u	9%
CC(C)OP(=O)(OC(C)C)C(O)c1ccc(N(C)C)cc1 (configuration not stated)	-6%	-1%	-4%	0%[9.22 µM]	2%	5µM*
Cc1ccc2c(Cl)c(C(=O)N/N=C/c3cccn3C)sc2c1	21µM*	u	u	2%	u	-5%
CCNc1nc2c(c(=O)n(C)c(=O)n2C)n1Cc1ccc(Cl)cc1	12%	8%	-2%	-2%	-18%	15%
SMILES	MCF10A rereplic	p53 reactivator	ELG1 genotox	SW480 rereplic	ELG1 DNA repair	AT treatment
CC(NC(=O)c1ccc(Cl)cc1)c1nnc(SCC(=O)NC2=NCCS2)n1C (configuration not stated)	-10%	1%	3%	15%	5%	-4%
O=C(NCc1ccccc1)c1cc2ccc(O)cc2oc1=O	16µM*	u	u	7.3µM*	u	43%
O=[N+]([O-])c1ccc(N2N=C(c3ccco3)CC2c2ccccc2)cc1 (configuration not stated)	8.2µM*	-2%	1%	u	-3%	6%
COc1cccc(CNc2ccc(S(N)(=O)=O)cc2)c1OC	19%	-5%	-1%	18µM*	-26%	9%
O=C(COc1ccc(Cl)cc1)Nc1ccccc1C(=O)NCc1cccnc1	3%	-14%	-5%	7%	-10%	5%
C/C(=N/NS(=O)(=O)c1ccc(C)cc1C)c1c[nH]c2ccccc12	1%	-17%	-8%	15%	-5%	6%
CN(C)c1ccc(C=Nc2ccc(N(C)C)cc2)cc1	-4%	40µM*	u	u	u	-5%
CN(C)C(=O)/C=C\c1cn(-c2ccccc2)nc1-c1ccc2c(c1)OCCO2	16%	-9%	-13%	-8%	16µM*	1%
NS(=O)(=O)c1ccc(CCNC(=O)CN2CCN(Cc3cccc4ccccc34)CC2)cc1	18%	-2%	-11%	-12%	-5%	3%
Cc1ccc(C(=O)CSc2nnc3c4ccccc4nc(C(C)(C)C)n23)cc1	6.5µM*	5%	-3%	13µM*	16µM*	10%
Cc1ccnc(N2CCN(C(=O)CSc3nc4ccccc4nc3N3CCC(C)CC3)CC2)c1	u	-2%	-4%	u	21µM*	3%
O=C(N/N=C/c1ccc(OCc2ccccc2)cc1)c1ccco1	-4%	8%	19%	-4%	u	3%
O=C(Nc1ccc(Br)c(C(F)(F)F)c1)c1ccc(C(F)(F)F)cc1	15µM*	u	-12%	u	u	21%
O=C1CC(Sc2nnc(-c3ccccc3)o2)C(=O)N1c1ccccc1 (configuration not stated)	5.8µM*	-54%	u	7.3µM*	u	-6%
O=C1C(=O)N(c2ccccn2)C(c2cccc([N+](=O)[O-])c2)/C1=C(/O)c1ccc(Br)cc1 (configuration not stated)	13%	x	0%	5%	-3%	1%
c1ccc(COc2ccc(OCCCn3cncn3)cc2)cc1	-4%	u	4.1µM*	-1%	u	-4%
Cc1nc(NC(=O)c2ccccc2)sc1Cc1ccc2c(c1)OCO2	u	u	8%	26µM*	-14%	-5%
Cc1c(-c2nc(N)nc(Nc3ccccc3)n2)oc2ccccc12	u	-5%	7.3µM*	u	u	7%
